In the library only some 19% were active in any assay of this set; here they are far more common.
IL-1B inflam inh: qHTS for Inhibitors of Inflammasome Signaling: IL-1-beta AlphaLISA Primary Screen. THP-1 LPS/ATP IL-1B secretion, AlphaLISA, 16 h; stronger effect = lower value. activity change, % at 57.5 µM. 4.7% of 360,000 active. AID 743279, 2014; in the data active means activity change below about -50%; inconclusive means mostly about -30% to -49%; further: on the % scale 0 is the no-effect control and ±100 the full control effect
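THP-1 cells pretreated 1 hr with compounds (up to 57.5 uM final), then stimulated with LPS (250 ng/mL final) plus ATP (1.25 mM final); secreted IL-1B measured by AlphaLISA after 16 hr, decreased signal indicating inhibition.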
TGFb inhibitor: qHTS for Inhibitors of TGF-b. HepG2 CAGA-GFP TGF-b/SMAD3 reporter, GFP fluorescence, 18 h; TGF-beta stimulated, 500 pg/mL final. Potency, µM (top dose mostly 46.1 µM), inactives show top-dose activity, negative = inhibition, hits mostly inhibitors. 1.2% of 410,000 active. AID 588855, 2011; further: potency means the concentration at half of the fitted maximal effect; on the % scale 0 is the no-effect control and ±100 the full control effect; nearly all actives have a fitted effect of over 65% in size
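Cell-based qHTS in HEPG2 carrying a CAGA-GFP Smad reporter; compounds added before 500 pg/mL final TGF-beta, 18 h incubation at 37 degrees C, GFP fluorescence quantified per cell by imaging cytometry.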
DT40 TDP1 no CPT: qHTS for Inhibitors of human tyrosyl-DNA phosphodiesterase 1 (TDP1): qHTS in cells in absence of CPT. Potency, µM (doses to about 46.2 µM), for the others: at the highest dose activity change, negative = growth inhibition, hits mostly inhibitors. AID 686978, 2013. DT40 Tdp1-/- hTDP1 cells, no CPT, ATP luminescence, 48 h. 15% of 420,000 active; further: potency means the concentration at half of the fitted maximal effect; on the % scale 0 is the no-effect control and ±100 the full control effect; nearly all actives have a fitted effect of over 55% in size
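A cellular qHTS used chicken DT40 cells lacking endogenous Tdp1 but carrying stably transfected human TDP1. Compounds were applied without camptothecin, and cell growth kinetics were judged by ATP-dependent luminescence after ≥48 hr.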
HepG2 tox: qHTS for Inhibitors of TGF-b: Cytotox Counterscreen; 0.76% of 410,000 active; Potency, µM (titrated, usually from 46.1 µM), without a hit: at the top dose activity change, negative = cytotoxicity, most hits filed as cytotoxic; HepG2 CAGA-GFP viability, ATP luminescence, 18 h; further: potency means the concentration at half of the fitted maximal effect
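CellTiter-Glo luminescence gave cytotoxicity after 18 hours at 37 degrees C. The cells were HepG2 CAGA-GFP in 1% FBS DMEM, stimulated with 500 pg/mL TGF-beta after compound addition. %Activity was normalised to no-cell wells (complete cell-killing) and DMSO (no toxicity), and curves were fitted and classified.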
TDP1 inh: qHTS Assay for Inhibitors of Tyrosyl-DNA Phosphodiesterase (TDP1) | Tyrosyl-DNA phosphodiesterase 1 (Homo sapiens), Q9NUW8 | recombinant TDP1, AlphaScreen DNA substrate cleavage | Potency, µM (top dose mostly 130 µM), without a hit: at the highest dose activity change, negative = inhibition, actives largely listed as inhibitors | 0.28% of 350,000 active | AID 485290, 2010; further: potency means the concentration at half of the fitted maximal effect; on the % scale 0 is the no-effect control and ±100 the full control effect; nearly all actives have a fitted effect of over 40% in size
Target sequence (Q9NUW8 whole entry, looked up): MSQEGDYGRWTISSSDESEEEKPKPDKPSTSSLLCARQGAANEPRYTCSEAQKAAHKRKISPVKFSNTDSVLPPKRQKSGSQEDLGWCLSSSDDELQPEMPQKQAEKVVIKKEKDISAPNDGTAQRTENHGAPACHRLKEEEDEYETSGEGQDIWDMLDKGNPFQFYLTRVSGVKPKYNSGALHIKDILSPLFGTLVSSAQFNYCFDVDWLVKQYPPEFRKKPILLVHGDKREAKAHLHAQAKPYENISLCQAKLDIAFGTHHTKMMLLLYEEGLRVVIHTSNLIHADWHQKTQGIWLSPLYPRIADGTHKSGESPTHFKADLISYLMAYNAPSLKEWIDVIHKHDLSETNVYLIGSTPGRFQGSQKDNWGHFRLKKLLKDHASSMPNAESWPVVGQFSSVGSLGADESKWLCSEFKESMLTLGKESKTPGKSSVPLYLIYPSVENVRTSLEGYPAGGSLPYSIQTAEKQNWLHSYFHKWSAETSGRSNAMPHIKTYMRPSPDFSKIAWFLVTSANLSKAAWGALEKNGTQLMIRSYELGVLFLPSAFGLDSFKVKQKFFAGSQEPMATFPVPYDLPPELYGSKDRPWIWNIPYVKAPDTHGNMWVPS
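Tdp1 1 nM final; 15 min RT w/ cpd; substrate 15 nM, 5 min; beads 10 ug/ml, 10 min; AlphaScreen read. Neg ctrl: no enzyme.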
DT40 TDP1 CPT: qHTS for Inhibitors of human tyrosyl-DNA phosphodiesterase 1 (TDP1): qHTS in cells in presence of CPT; 12% of 420,000 active; Potency, µM (titrated, usually from 46.2 µM), inactives show at the highest dose activity change, negative = growth inhibition, actives largely listed as inhibitors; chicken DT40 Tdp1-/-;hTDP1 cells + 20 nM CPT, ATP luminescence, 48 h; further: potency means the concentration at half of the fitted maximal effect; on the % scale 0 is the no-effect control and ±100 the full control effect; nearly all actives have a fitted effect of over 55% in size
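Chicken DT40 Tdp1-/- cells stably complemented with human TDP1 were seeded at 400 cells/well in medium containing 20 nM camptothecin, exposed to pin-transferred compounds, and grown at 37 °C for at least 48 hr. Viability was read as ATP luminescence.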
Starred values were filed as active, the others as inactive; ? = inconclusive; . = not tested or not shown; [ ] = another dose, or the depositor's remark. Unless noted, the call rests on the fitted dose curve; in most records, active means well fitted curve in the direction sought with a large enough effect; inconclusive means small, poorly fitted or top-dose-only effect, or another doubt; inactive means no such curve, though single readings can be large; an effect the other way counts as inactive or inconclusive.

SMILES | IL-1B inflam inh | TGFb inhibitor | DT40 TDP1 no CPT | HepG2 tox | TDP1 inh | DT40 TDP1 CPT
Cc1cccn2c(=O)c(C(=O)NC3CC(C)CC(C)(C)C3)c(O)nc12 (stereo not given) | 11 | -1% | 7.3µM* | -5% | . | 7.3µM*
NC[C@@H]1O[C@H](O[C@@H]2[C@H](O[C@@H]3O[C@H](CO)[C@@H](O)[C@@H]3O)[C@@H](O)[C@@H](N)C[C@H]2N)[C@@H](N)[C@H](O)[C@@H]1O | . | . | . | . | 5%[56.1 µM] | .
O=C(CSc1nccn1Cc1ccco1)Nc1cc(C(F)(F)F)ccc1Cl | . | ? | ? | -30% | 8% | ?
O=C(N/N=C/c1ccccc1)c1[nH]c2ccc(Br)cc2c1-c1ccccc1 | 25 | ? | 1.2µM* | 4% | -1% | 1.2µM*
CC1=CC(C)(C)Nc2ccc(OC(=O)c3cccnc3)cc21 | -98* | -6% | 4.6µM* | 13µM* | 11% | 2.9µM*
COC(=O)C(C(=O)OC)C(CC(=O)c1ccc(C)cc1)c1cc(OC)c(OC)c(OC)c1 (stereo not given) | 21 | 19% | -20% | -10% | . | -5%
CCOC(=O)C1=C(C)N(C)C(C)=C(C(=O)OCC)C1c1ccc(C(=O)OC)cc1 | ? | 0% | 15µM* | -14% | -1% | ?
Cc1ccc(S(=O)(=O)N2CCC(C(=O)Nc3ccc(S(=O)(=O)N4CCCC4)cc3)CC2)cc1 | -9 | -9% | 15µM* | -14% | . | ?
CCn1nc(C)c2c(-c3ccccc3)cc(=O)n(C(C)C(=O)NCc3ccc(C)cc3)c21 (stereo not given) | . | ? | ? | -18% | 2% | 18µM*
CC(C)(C)NC(=O)c1ccc2c(c1)C1C3CCC(C3)C1C(c1ccccc1)N2 (stereo not given) | ? | 20% | 12µM* | 6% | 3% | 13µM*
CCOc1ccc(NC(=O)Cc2ccc(NC(=O)N3CCCCc4ccccc43)cc2)cc1 | . | 3% | 5.2µM* | -15% | 8% | 5.2µM*
CCCCCNC(=O)C(CCc1ccccc1)n1c(=O)c(-c2cc3ccccc3[nH]2)nc2ccccc21 (stereo not given) | 35 | . | ? | . | . | ?
CC(NC(=O)CCl)c1ccc(Cl)c(Cl)c1 (stereo not given) | -103* | ? | 18µM* | 18µM* | 6% | 16µM*
COc1cccc(Nc2ccccc2C(=O)O)c1 | 26 | -7% | 1% | 7% | 0% | 5%
C=CCn1c(SCC(=O)Nc2sccc2C(N)=O)nc2sc(CC)cc2c1=O | -30 | 8% | 26µM* | -16% | 5% | ?
CS(=O)(=O)N1CCN(c2ccccc2NC(=O)c2cccc3ccccc23)CC1 | -8 | -16% | -13% | -6% | 2% | 0%
O=c1[nH]c(=O)n(C2OC(CO)C(O)C2O)cc1N1CCOCC1 (stereo not given) | -7 | -3% | -3% | -5% | . | 0%
Cc1cc(C)n2c(SCC(=O)N(CCC#N)c3ccc4c(c3)OCCO4)nnc2n1 | -6 | ? | -10% | -9% | . | 1%
O=C(CCl)c1ccc2c(c1)CCCC2 | . | 4% | 0.79µM* | -28% | . | 0.89µM*
C=CCN1c2ccccc2[C@]23C[C@@H](C(=O)OC)N(S(=O)(=O)c4ccc(C)cc4)C2=NC(C(=O)OC)=C(C(=O)OC)[C@H]13 | . | . | . | . | 11%[21 µM] | .
CC1(C)CC(NC(=O)c2ccc(F)cc2)CC(C)(C)N1 | -1 | 4% | 6% | -21% | . | 1%

Assay outcomes deposited in PubChem by National Center for Advancing Translational Sciences (NCATS).
